Laboratory results: publication PMC4336329 (PLoS ONE, 2015)
In all, about 310,000 compounds went through this assay and about 2,200 (0.71%) showed an effect of 50% or more. Effects have a minus sign here. This is one part of a sample in which strong results are shown more often than they occur.

Molecular target: human ether-à-go-go-related gene (hERG) potassium channel (human, UniProt Q12809)
Assay: primary screen, population patch clamp on CHO cells stably expressing hERG; higher = less effect of the substance

human ether-à-go-go-related gene (hERG) potassium channel, sequence (Q12809 whole entry, looked up): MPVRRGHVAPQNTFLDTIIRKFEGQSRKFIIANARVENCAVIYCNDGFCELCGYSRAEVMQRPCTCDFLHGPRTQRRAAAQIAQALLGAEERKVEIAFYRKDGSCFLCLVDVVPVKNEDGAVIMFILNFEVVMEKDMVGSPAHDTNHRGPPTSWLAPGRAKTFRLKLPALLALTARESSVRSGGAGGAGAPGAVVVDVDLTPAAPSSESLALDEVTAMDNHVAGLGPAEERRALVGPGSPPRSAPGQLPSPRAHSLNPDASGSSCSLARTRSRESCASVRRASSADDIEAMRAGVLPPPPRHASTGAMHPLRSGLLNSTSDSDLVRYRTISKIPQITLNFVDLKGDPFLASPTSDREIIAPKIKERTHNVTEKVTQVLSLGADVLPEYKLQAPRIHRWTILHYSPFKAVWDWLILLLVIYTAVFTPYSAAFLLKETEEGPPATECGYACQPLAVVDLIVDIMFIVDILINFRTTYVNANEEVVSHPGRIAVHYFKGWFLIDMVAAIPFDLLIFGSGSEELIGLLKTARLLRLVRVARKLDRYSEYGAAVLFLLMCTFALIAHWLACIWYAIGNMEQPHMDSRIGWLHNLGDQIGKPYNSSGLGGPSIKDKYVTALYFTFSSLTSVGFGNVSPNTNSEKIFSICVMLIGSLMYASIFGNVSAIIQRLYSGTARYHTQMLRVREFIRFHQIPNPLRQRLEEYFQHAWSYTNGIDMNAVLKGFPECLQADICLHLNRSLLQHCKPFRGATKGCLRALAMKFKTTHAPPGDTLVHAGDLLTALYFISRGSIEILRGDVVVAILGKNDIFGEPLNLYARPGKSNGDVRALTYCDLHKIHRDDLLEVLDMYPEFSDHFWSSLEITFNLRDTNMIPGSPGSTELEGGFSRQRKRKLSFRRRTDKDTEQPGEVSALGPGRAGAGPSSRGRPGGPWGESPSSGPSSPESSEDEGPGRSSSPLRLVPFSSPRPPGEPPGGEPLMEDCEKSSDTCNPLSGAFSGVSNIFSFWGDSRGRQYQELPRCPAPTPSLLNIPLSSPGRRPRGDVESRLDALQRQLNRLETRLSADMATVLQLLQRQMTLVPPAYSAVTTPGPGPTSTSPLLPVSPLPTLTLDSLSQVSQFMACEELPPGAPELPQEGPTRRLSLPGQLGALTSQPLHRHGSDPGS

Compared with Cc1ccc(C(=O)Nc2cccc(C(=O)N3CCOCC3)c2)cc1, CCN1CCc2c(sc(NC(=O)c3ccc(C(=O)c4ccccc4)cc3)c2C(N)=O)C1.Cl is lower in “hERG current change (%, negative = inhibition) at 1uM” value: 3.75% for the first, -7.72% for the second.

Compared with O=C(CCc1ccccc1)Nc1ccc2ccccc2n1, O=C(Cn1cc(/C=C\[N+](=O)[O-])c2ccccc21)Nc1ccccc1 is higher in “hERG current change (%, negative = inhibition) at 1uM” value: -2.39% for the first, 8.45% for the second.

First: CNC(=S)NNC(=O)c1sc2cc(C(F)(F)F)cnc2c1-c1ccccn1
Second: O=C(O)c1cccc(-n2cc(-c3cccc(C(F)(F)F)c3)cn2)c1
The “hERG current change (%, negative = inhibition) at 1uM” value of the first is lower: 4.79% for the first, 4.88% for the second.

Going from O=C(CN1CCN(C/C=C/c2ccccc2)CC1)NCc1ccc(Cl)cc1 to O=C(CN1CCN(C/C=C/c2ccccc2)CC1)NCc1ccccc1, the “hERG current change (%, negative = inhibition) at 1uM” value rises from -72.5% to -53.6%.

Compared with O=C(CN1CCN(Cc2ccccc2)CC1)NCc1ccc(Cl)cc1, O=C(CN1CCN(c2ccc(Cl)cc2)CC1)NCc1ccccc1 is lower in “hERG current change (%, negative = inhibition) at 1uM” value: -13.4% for the first, -23.6% for the second.

Going from O=C(CN1CCCCCC1)NCc1ccccc1 to Cl.O=C(CN1CCCC1)NCc1ccccc1, the “hERG current change (%, negative = inhibition) at 1uM” value rises from 11.8% to 13.4%.

First: O=C(NCC(=O)N1CCCCCC1)c1ccc(OC(F)F)cc1
Second: O=C(NCC(=O)N1CCN(C/C=C/c2ccccc2)CC1)c1ccc(OC(F)F)cc1
The “hERG current change (%, negative = inhibition) at 1uM” value of the first is higher: 10.4% for the first, -50.4% for the second.

Going from CCOc1ccc(C(=O)NCC(=O)N2CCN(C/C=C/c3ccccc3)CC2)cc1OCC to OCC1(Cc2ccccc2Cl)CCN(C/C=C/c2ccccc2)CC1, the “hERG current change (%, negative = inhibition) at 1uM” value falls from -1.35% to -27.8%.

First: CCOC(=O)c1c(C)[nH]c(C(=O)O)c1C
Second: CCOC(=O)c1c(C)n(CC(O)c2ccccc2)c2ccc(O)cc12 (stereo not drawn)
The “hERG current change (%, negative = inhibition) at 1uM” value of the first is lower: 11.5% for the first, 13.6% for the second.

Going from OC1CCCN(Cc2cccc3ccccc23)C1 (stereo not drawn) to COc1cccc(CC2(CO)CCCN(C/C=C/c3ccccc3OC)C2)c1 (stereo not drawn), the “hERG current change (%, negative = inhibition) at 1uM” value falls from 14.7% to -32.8%.

Compared with Cc1cc(C)cc(N2CC(O)Cn3c2nc2c3c(=O)[nH]c(=O)n2C)c1 (stereo not drawn), COc1ccc(OC)c(N2C(=O)CC(Cc3cc(C)cc(C)c3)C2=O)c1 (stereo not drawn) is lower in “hERG current change (%, negative = inhibition) at 1uM” value: 9.84% for the first, 5.71% for the second.

First: Cc1ccc(/C=N/NC(=O)c2nnn(-c3nonc3N)c2CSc2ccccc2)cc1
Second: Cc1cccc(-n2c(/C=C/c3ccc([N+](=O)[O-])o3)nc3ccccc3c2=O)c1
The “hERG current change (%, negative = inhibition) at 1uM” value of the first is higher: 11.4% for the first, 2.06% for the second.

Compared with O=C(N=C1SC2CS(=O)(=O)CC2N1CCc1ccccc1)C1CC1 (stereo not drawn), O=C(OCc1ccc([N+](=O)[O-])cc1)C1CC(=O)N(CCc2ccccc2)C1 (stereo not drawn) is lower in “hERG current change (%, negative = inhibition) at 1uM” value: 9.32% for the first, -56.3% for the second.

Going from O=C(NNC(=O)c1sc2cccc(Cl)c2c1Cl)Nc1ccccc1 to CC(=O)Nc1ccc(C(=O)Nc2nc(-c3cc(C)n(Cc4ccccc4)c3C)cs2)cc1, the “hERG current change (%, negative = inhibition) at 1uM” value falls from 13.9% to 11.3%.

Compared with COc1ccc(-c2coc3c(C)c4oc(=O)c(CCC(=O)O)c(C)c4cc23)cc1, COc1ccc(-c2cc(=[NH+]c3cccc(C(=O)O)c3)c3cc(C)ccc3o2)cc1.[O-][Cl+3]([O-])([O-])[O-] is higher in “hERG current change (%, negative = inhibition) at 1uM” value: 6.19% for the first, 6.72% for the second.

Compared with CCCCCCNC(=O)CC(NS(=O)(=O)c1ccc(NC(C)=O)cc1)C(C)C (stereo not drawn), COc1cc(NS(=O)(=O)c2ccc(NC(=O)COc3ccccc3Cl)cc2)nc(OC)n1 is higher in “hERG current change (%, negative = inhibition) at 1uM” value: -0.978% for the first, 4.62% for the second.

Compared with COc1ccc(OC)c(NC(=O)c2cccc(N3C(=O)C4C5CCC(C5)C4C3=O)c2)c1 (stereo not drawn), COc1cccc(C(=O)Nc2cccc(-c3nc4ncccc4o3)c2C)c1 is higher in “hERG current change (%, negative = inhibition) at 1uM” value: 2.22% for the first, 12.6% for the second.

Going from F[B-](F)(F)F.OCCC[NH+]=c1cc(-c2ccccc2)oc2ccc(Cl)cc12 to F[B-](F)(F)F.OCC[NH+]=c1cc(-c2ccccc2)oc2ccc(Cl)cc12, the “hERG current change (%, negative = inhibition) at 1uM” value rises from -78% to -71.1%.

Compared with F[B-](F)(F)F.OCCCCC[NH+]=c1cc(-c2ccccc2)oc2ccc(Cl)cc12, O=c1cc(-c2ccccc2)oc2ccc(O)cc12 is higher in “hERG current change (%, negative = inhibition) at 1uM” value: -86.1% for the first, 4.17% for the second.

First: Clc1ccc(Oc2ncnc3oc(-c4ccccc4)cc23)cc1
Second: O=c1oc2ccc(Cl)cc2cc1-c1ccccc1
The “hERG current change (%, negative = inhibition) at 1uM” value of the first is lower: 6.4% for the first, 16.1% for the second.

Compared with COc1ccc(-c2cc(=[NH+]c3ccccc3)c3cc(C)ccc3o2)cc1.[O-][Cl+3]([O-])([O-])[O-], COc1ccc(C2CC(c3ccccc3)=NN2c2ccc(S(N)(=O)=O)cc2)cc1OC (stereo not drawn) is lower in “hERG current change (%, negative = inhibition) at 1uM” value: 14% for the first, 7.52% for the second.

Compared with OCCCNc1nc(-c2ccccc2)c2cc(Cl)ccc2n1, Clc1cccc(OCc2nnc(-c3ccccc3Br)o2)c1 is higher in “hERG current change (%, negative = inhibition) at 1uM” value: 5.65% for the first, 9.74% for the second.

First: Cc1cc(C(=O)OCC(=O)N2C(C)CCCC2C)c(C)o1 (stereo not drawn)
Second: CCOC(=O)C1CCN(C(=O)CCS(=O)(=O)c2ccc3c(c2)n(C)c(=O)c(=O)n3C)CC1
The “hERG current change (%, negative = inhibition) at 1uM” value of the first is lower: 9.75% for the first, 10.2% for the second.

Going from COc1ccc(-n2c(Cc3cccn3C)nnc2SCC(=O)Nc2cccc(NC(C)=O)c2)cc1 to COc1ccc(CCn2c(=N)c(C(=O)NCc3ccco3)cc3c(=O)n4cccc(C)c4nc32)cc1, the “hERG current change (%, negative = inhibition) at 1uM” value falls from 3.64% to -76.6%.

Compared with Cc1ccc(OCCOCCn2cnc3ccccc3c2=O)c([N+](=O)[O-])c1.O=C(O)C(=O)O, Cc1ccc(C(=O)Nc2ccc(OCc3ccccc3)cc2)cc1[N+](=O)[O-] is higher in “hERG current change (%, negative = inhibition) at 1uM” value: -6.31% for the first, 2% for the second.

Compared with CCCCCOc1ccc(CSC(=N)N)cc1[N+](=O)[O-].Cl, CCCCOc1ccc(CSC(=N)N)cc1[N+](=O)[O-].Cl is lower in “hERG current change (%, negative = inhibition) at 1uM” value: -3.45% for the first, -26.4% for the second.

First: CCCCCOc1ccc(CSC2=NCCN2)cc1[N+](=O)[O-]
Second: CCCCOc1ccc(CSC2=NCCN2)cc1[N+](=O)[O-].Cl
The “hERG current change (%, negative = inhibition) at 1uM” value of the first is lower: -60% for the first, -22.3% for the second.

Compared with CCOc1ccc(CSC2=NCCN2)cc1Cl.Cl, COc1ccc(CSC2=NCCN2)cc1Cl.Cl is lower in “hERG current change (%, negative = inhibition) at 1uM” value: -4.54% for the first, -7.52% for the second.

Compared with CCOc1ccc(CSC2=NCCN2)cc1[N+](=O)[O-].Cl, CCCOc1ccc(CSC2=NCCN2)cc1[N+](=O)[O-] is higher in “hERG current change (%, negative = inhibition) at 1uM” value: -71% for the first, -53.5% for the second.

First: Br.O=[N+]([O-])c1ccc(CSC2=NCCN2)cc1
Second: COc1ccc(CSC2=NCCN2)cc1Br
The “hERG current change (%, negative = inhibition) at 1uM” value of the first is lower: 8.87% for the first, 10.8% for the second.

First: CCOc1ccc(CSC(=N)N)cc1[N+](=O)[O-].Cl
Second: CCCCOc1ccc(CSc2nnc(C)n2N)cc1[N+](=O)[O-]
The “hERG current change (%, negative = inhibition) at 1uM” value of the first is lower: -50.3% for the first, -2.42% for the second.

Compared with COc1cc(OC)cc(C(=O)Nc2ccc3c(c2)OCCO3)c1, O=C(Nc1cccc(Oc2ccc3c(c2)C(=O)NC3=O)c1)c1cccs1 is lower in “hERG current change (%, negative = inhibition) at 1uM” value: 7.93% for the first, -2.79% for the second.

Compared with CSc1ccccc1C(=O)N1CCN(S(=O)(=O)c2sc(C(=O)O)c(C)c2C(=O)O)CC1, CCN1CCN(c2ncnc3sc(C)c(-c4ccccc4)c23)CC1 is lower in “hERG current change (%, negative = inhibition) at 1uM” value: 0.019% for the first, -25.9% for the second.

First: CC(C)CCNC(=O)C1c2ccccc2Oc2ccccc21
Second: Cc1ccccc1N1C(=O)C(Oc2ccc(Cl)cc2)C1CNCCCOC(C)C (stereo not drawn)
The “hERG current change (%, negative = inhibition) at 1uM” value of the first is lower: -12.1% for the first, -3.82% for the second.

First: COc1ccccc1/C=C/CN1CCC(CO)(Cc2ccccc2)CC1
Second: COc1ccc(CC2(CO)CCN(C/C=C/c3ccccc3OC)CC2)cc1
The “hERG current change (%, negative = inhibition) at 1uM” value of the first is higher: 0.366% for the first, -71.4% for the second.

Compared with COc1ccc(/C=C/CN2CCC(CO)(Cc3ccccc3Cl)CC2)cc1, COc1ccc(/C=C/CN2CCCC(CO)(Cc3cccc(Cl)c3)C2)cc1 (stereo not drawn) is higher in “hERG current change (%, negative = inhibition) at 1uM” value: -61.9% for the first, 3.25% for the second.

Going from NC(=O)CSc1nnc(-c2ccccn2)n1N to Cc1cccn2c(=O)nc(SCC(=O)NCc3ccco3)nc12, the “hERG current change (%, negative = inhibition) at 1uM” value falls from 12.4% to 4.54%.

First: CC(C)OC(=O)CC(=O)CSc1nc2c(cc1C#N)CCC2
Second: CCN(CC(=O)Nc1c(F)cccc1F)C(=O)CSC(=S)N1CCCC1
The “hERG current change (%, negative = inhibition) at 1uM” value of the first is higher: 16.3% for the first, 6.34% for the second.

Going from O=C(OCc1nnc(-c2ccc([N+](=O)[O-])cc2)o1)C1CC(=O)N(CCc2ccccc2)C1 (stereo not drawn) to O=C(OCc1ccc([N+](=O)[O-])cc1)C1CC(=O)N(c2ccccc2)C1 (stereo not drawn), the “hERG current change (%, negative = inhibition) at 1uM” value falls from -17.8% to -36%.

Compared with Cc1cccn2c(=O)c3cc(S(=O)(=O)c4ccccc4)c(=N)n(Cc4ccco4)c3nc12, Cc1cccn2c(=O)c3cc(C(=O)NCCc4ccccc4)c(=N)n(Cc4ccco4)c3nc12 is lower in “hERG current change (%, negative = inhibition) at 1uM” value: 5.3% for the first, -35.5% for the second.

Going from Cc1cccn2c(=O)c3cc(C(=O)NCc4ccco4)c(=N)n(C(C)C)c3nc12 to Cc1cccn2c(=O)c3cc(C(=O)NCc4ccco4)c(=N)n(CCOCCO)c3nc12, the “hERG current change (%, negative = inhibition) at 1uM” value rises from -84.9% to -63.3%.

First: Cc1cccn2c(=O)c3cc(C(=O)NCc4ccco4)c(=N)n(CCc4ccccc4)c3nc12
Second: CC1(c2nnc(-c3ccncc3)o2)CC(c2ccccc2)=NO1 (stereo not drawn)
The “hERG current change (%, negative = inhibition) at 1uM” value of the first is lower: -82.2% for the first, 16.4% for the second.

First: CCOC(=O)CC1Sc2ccccc2NC1=O (stereo not drawn)
Second: O=C(CC1CCCCC1)c1c(O)c2ccccc2oc1=O
The “hERG current change (%, negative = inhibition) at 1uM” value of the first is lower: -7.75% for the first, -4.69% for the second.

For O=Cc1ccc(-c2ccc(C(=O)O)cc2)o1, the “hERG current change (%, negative = inhibition) at 1uM” value was -2.38%.
